In the library only some 1.8% were active in any assay of this set; here they are far more common.
TrxR1 substrate – qHTS Assay for Substrates of Mammalian Selenoprotein Thioredoxin Reductase 1 (TrxR1): qHTS; AID 588456, 2011; 390,000 tested, 0.01% active; Potency, µM (titrated, usually from 114 µM), for inactives: top-dose activity change, negative = substrate turnover; Thioredoxin reductase 1, cytoplasmic (Rattus norvegicus), O89049; purified TrxR1 substrate turnover, NADPH consumption readout; further: on the % scale 0 is the no-effect control and ±100 the full control effect; nearly all actives have a fitted effect of over 50% in size
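Rat TrxR1, dispensed at 90 nM, was prereduced with 400 uM NADPH (final) for 5 min at ~22 deg C, then incubated with compound 15 min before 400 uM selenite. A first-read NADPH fluorescence drop versus no-compound background flagged substrates.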
Vif-A3G inh – qHTS for Inhibitors of Vif-A3G Interactions: qHTS; DNA dC->dU-editing enzyme APOBEC-3G (Homo sapiens), Q9HC16; HeLa A3G-eYFP + Vif (tagged APOBEC3G with the HIV-1 protein that degrades it), YFP fluorescence, overnight; Potency, µM (doses to about 46.1 µM), for inactives: at the top dose activity, negative = active, hits mostly inhibitors; 410,000 tested, 0.076% active; AID 602310, 2012; further: on the % scale 0 is the no-effect control and ±100 the full control effect; nearly all actives have a fitted effect of over 60% in size
Target sequence (Q9HC16 whole entry, looked up): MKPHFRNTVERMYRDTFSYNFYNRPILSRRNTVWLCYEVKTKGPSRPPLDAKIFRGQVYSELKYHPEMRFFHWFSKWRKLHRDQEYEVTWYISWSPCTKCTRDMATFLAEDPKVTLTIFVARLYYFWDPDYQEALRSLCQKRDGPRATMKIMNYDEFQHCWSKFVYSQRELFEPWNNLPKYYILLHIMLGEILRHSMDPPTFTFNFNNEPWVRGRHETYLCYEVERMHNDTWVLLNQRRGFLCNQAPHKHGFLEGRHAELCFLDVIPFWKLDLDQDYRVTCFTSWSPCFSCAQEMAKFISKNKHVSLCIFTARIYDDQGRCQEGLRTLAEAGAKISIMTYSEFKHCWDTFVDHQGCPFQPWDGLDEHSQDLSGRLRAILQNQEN
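Read-out is eYFP fluorescence (Ex 488/Em 500-530) from Vif-expressing HeLa A3G-eYFP cells; more signal means A3G escaped Vif-mediated degradation. Cells plated overnight, compound pinned in, incubated overnight at 37 deg C.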
Vif-APOBEC3F blk – qHTS for Inhibitors of Vif-A3F Interactions: qHTS | HeLa A3F-eYFP + Vif (tagged APOBEC3F with the HIV-1 protein that degrades it), YFP fluorescence increase | Potency, µM (top dose mostly 46.1 µM), inactives show top-dose activity, negative = active | 390,000 tested, 0.2% active | AID 602313, 2012; further: % of control where 0% means no effect; nearly all actives have a fitted effect of over 65% in size
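HeLa cells stably expressing Vif plus C-terminally eYFP-tagged A3F were seeded, incubated overnight at 37 deg C, dosed with compound, incubated overnight again at 37 deg C. Yellow fluorescence (Ex 488/Em 500-530) reported blocked Vif-mediated A3F-eYFP degradation.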
VDR inh – Inhibitors of the vitamin D receptor (VDR): qHTS | Vitamin D3 receptor (Homo sapiens), P11473 | VDR-SRC2-3 peptide fluorescence polarization, 2 h | Potency, µM, for inactives: max response, negative = inhibition, most hits filed as inhibitors | 400,000 tested, 0.93% active | AID 504847, 2011; further: on the % scale 0 is the no-effect control and ±100 the full control effect
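Fluorescence polarization assay of small-molecule disruption of VDR binding to coregulator peptide SRC2-3. Compounds and controls pin-transferred, then read after 2 h incubation at ambient room temperature.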
rTrxR1 inhibitor – qHTS Assay for Inhibitors of Mammalian Selenoprotein Thioredoxin Reductase 1 (TrxR1): qHTS. Thioredoxin reductase 1, cytoplasmic (Rattus norvegicus), O89049. recombinant rTrxR1, NADPH fluorescence consumption, selenite substrate. Potency, µM (doses to about 114 µM), inactives show at the top dose activity change, negative = inhibition, hits mostly inhibitors. 390,000 tested, 1% active; further: on the % scale 0 is the no-effect control and ±100 the full control effect; nearly all actives have a fitted effect of over 65% in size
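Rat TrxR1 (90 nM in the dispensed reagent) was pre-reduced with 400 uM NADPH for 5 min at room temperature, then incubated with compound for 15 min. After 400 uM selenite was added, NADPH fluorescence (Ex 340/Em 450 nm) was followed for 8 min.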
Numbers without * were called inactive; ? = inconclusive; . = no result shown; ! = a repeat was not active; [ ] = dose if it differs, or a comment. The call rests on the fitted dose curve; in most records, active means well fitted curve in the direction sought with a large enough effect; inconclusive means small, poorly fitted or top-dose-only effect, or another doubt; inactive means no such curve, though single readings can be large; an effect the other way counts as inactive or inconclusive. Potency means the concentration at half of the fitted maximal effect.

SMILES | TrxR1 substrate | Vif-A3G inh | Vif-APOBEC3F blk | VDR inh | rTrxR1 inhibitor
Cc1ccc(Nc2nc(=O)c3cccnc3s2)cc1 | -13% | -4% | -3% | 22% | 10%
CC(C)(C)OC(=O)N[C@@H](Cc1ccccc1)c1nnc(SCC(N)=O)o1 | -2% | 1% | 6% | -28% | 21%
CN(C)c1ccc(CC2CCc3ccccc32)cc1 (centres undefined) | 4% | 3% | . | . | 19%
CCOC(=O)/C=C(\C)Sc1cc(O)c2ccccc2c1O | -26% | ? | 22µM* | 20µM* | ?
O=C(Nc1nccs1)[C@@H]1CC=C[C@@H]2CCN(C3CCCCC3)C(=O)[C@@H]21 | -3% | 1% | . | . | ?
CCC(/C=C1\Sc2ccc(OC)cc2N1CCO)=C\c1sc2ccc(OC)cc2[n+]1CCO | -5%[57.1 µM] | 0% | 4% | 79µM* | 52%[57.1 µM]
Cc1ccc(/C=C/C(=O)c2ccc([N+](=O)[O-])o2)cc1 | -4% | ? | -12% | 5.6µM* | 6.3µM*
CSc1ccc(C2NC(=O)c3ccccc3N2)cc1 (centres undefined) | 77% | 10µM* | -2% | -6% | -13%
Cc1ccc(S(=O)(=O)c2nc(-c3ccccc3Br)oc2N(C)C)cc1 | 14% | -27% | 12% | -8% | 6.3µM*
CCSc1nc2c([nH]1)c(=O)n(C)c(=S)n2C | 0%[2.29 µM] | -4% | 4% | 22µM* | -4%[2.29 µM]
CCOC(=O)N1C(=O)[C@@](c2ccc(Cl)cc2)(C(C)C)N1C(=O)OCC | 6% | ? | 7% | ? | ?
CCC(NC(=O)OCc1ccccc1)C(=O)Oc1ccc2ccc(=O)oc2c1 (centres undefined) | 117% | -8% | -7% | ? | 50µM*
Cc1ccc(S(=O)(=O)N2CCN(c3nc(-c4ccncc4)nc4ccccc34)CC2)cc1 | 5% | . | . | -25% | 45µM*
CCOc1cc(-c2ccc3c(c2)OCO3)cc(=[O+]CC)c2c(C)oc(C)c12 | -6% | -6% | . | ? | ?
COC(=O)c1ccc(C2Nc3ccc(/C(C)=N/NC(=O)C(OC)c4ccccc4)cc3C3C=CCC32)cc1 (centres undefined) | 0% | -2% | -4% | -28% | 22µM*
CC(=O)Oc1cccc(C(=O)O)c1OC(C)=O | . | . | . | -1% | .
CC(=O)OCC1OC(n2cc(F)c(=O)[nH]c2=O)C(OC(C)=O)C1OC(C)=O (centres undefined) | 1% | 1% | -13% | -6% | 17%
Cc1ccc(C(=O)NCCn2c(N)c(C#N)c3nc4ccccc4nc32)cc1 | 141% | ? | 22µM* | -8% | 93%
O=C1C(c2ccccc2)SC(=Nc2ccccc2)N1S(=O)(=O)c1ccccc1 (centres undefined) | 0% | -6% | 1% | 89µM* | -17%
O=C(CC(=O)c1cc(Cl)ccc1O)c1ccccc1 | 4% | -11% | -21% | -2% | -5%
O=C(CCl)Nc1c2c(nn1-c1ccccc1)CSC2 | -3% | -21% | 4% | ? | 13µM*
C=C1C=C(C(F)F)n2ncc(C(=O)NCCc3ccc(Cl)cc3)c2N1 | 3% | 1% | . | . | 6%
CSCC[C@H](NC(=O)[C@H](CC(C)C)NC(=O)[C@H](Cc1c[nH]c2ccccc12)NC(=O)[C@H](CCC(N)=O)NC(=O)[C@@H](NC(=O)[C@H](Cc1ccccc1)NC(=O)[C@H](CC(=O)O)NC(=O)[C@H](CCC(N)=O)NC(=O)[C@H](C)NC(=O)[C@H](CCCNC(=N)N)NC(=O)[C@H](CCCNC(=N)N)NC(=O)[C@H](CO)NC(=O)[C@H](CC(=O)O)NC(=O)[C@H](CC(C)C)NC(=O)[C@H](Cc1ccc(O)cc1)NC(=O)[C@H](CCCCN)NC(=O)[C@H](CO)NC(=O)[C@H](Cc1ccc(O)cc1)NC(=O)[C@H](CC(=O)O)NC(=O)[C@H](CO)NC(=O)[C@@H](NC(=O)[C@H](Cc1ccccc1)NC(=O)[C@@H](NC(=O)CNC(=O)[C@H](CCC(N)=O)NC(=O)[C@H](CO)NC(=O)[C@@H](N)Cc1cnc[nH]1)[C@@H](C)O)[C@@H](C)O)C(C)C)C(=O)N[C@@H](CC(N)=O)C(=O)N[C@H](C(=O)O)[C@@H](C)O | . | . | . | 3% | .
CC(=O)CC1OC(=O)C(Br)=C1NCc1ccccc1 (centres undefined) | 3% | -21% | ? | ? | 14µM*
CCC(C(=O)C(C)C(O)C(C)CCc1ccc(C)c(O)c1C(=O)O)C1OC(CC)(C2CC[C@@](O)(CC)C(C)O2)CC1C (some centres undefined) | . | . | . | -17% | .
SMILES | TrxR1 substrate | Vif-A3G inh | Vif-APOBEC3F blk | VDR inh | rTrxR1 inhibitor
Cc1ccc(F)c(C2C3C=CCC(C)C3C(=O)N2Cc2ccccc2)c1 (centres undefined) | -7% | -16% | . | ? | -14%
CCOC(=O)c1[nH]c(C)c(/C(O)=C2\C(=O)C(=O)N(CCCN3CCOCC3)C2c2cccnc2)c1C (centres undefined) | -14% | -4% | -1% | -2% | 45µM*
CC(C)(C)c1cc(C(=O)CCN2CCOCC2)cc(C(C)(C)C)c1O | 13%[57.1 µM] | -20% | 8% | 50µM* | ?
CCC(=O)NC(=S)Nc1cccc(Cl)c1N1CCCC1 | 0% | 1% | 10µM* | -10% | 32%
CO[C@H]1C[C@@H]2CC[C@@H](C)[C@@](O)(O2)C(=O)C(=O)N2CCCC[C@H]2C(=O)OC([C@H](C)C[C@@H]2CC[C@@H](O)[C@H](OC)C2)CC(=O)[C@H](C)/C=C(\C)[C@@H](O)[C@@H](OC)C(=O)[C@H](C)C[C@H](C)/C=C/C=C/C=C/1C (some centres undefined) | . | . | . | 45µM*! | .
O=Nc1ccc2oc(=O)ccc2c1 | ? | . | . | 13µM* | ?
CCCCCCCCN1[C@@H](CC(=O)O)c2ccc(/C=C/C(=O)O)cc2S1(=O)=O | -1% | 3% | . | . | 5%
CNC(=O)COc1ccc(S(=O)(=O)N2CCCC2)cc1 | -6% | 0% | -16% | 50µM* | 8%[57.1 µM]
Cc1ccc(NC(=O)c2ccc(NCC3CCCO3)c([N+](=O)[O-])c2)cc1Cl (centres undefined) | -11% | -26% | 11µM* | 0% | 21%[57.1 µM]
Cc1ccc(S(=O)(=O)NC(C)C(=O)NC2CCCCCC2)cc1 (centres undefined) | 4% | 0% | -10% | 2% | 5%
C=CCN(CC=C)c1cnn(-c2nc3ccccc3[nH]2)c(=O)c1Cl | 12% | 2% | -7% | -5% | 3%
Cc1ccc(CCNC(=O)CCN2N=C(c3ccc(C)cc3)CCC2=O)cc1 | -14%[57.1 µM] | 2% | 1% | 12% | -12%[57.1 µM]
Nc1nc(Sc2c([N+](=O)[O-])cc(C(F)(F)F)cc2[N+](=O)[O-])n[nH]1 | 7%[57.1 µM] | -9% | 15% | 32µM* | 16µM*
O=C1/C(=C/c2ccncc2)SC(=S)N1Cc1ccccc1 | -2%[57.1 µM] | ? | 12% | 71µM* | -16%[57.1 µM]
O=C(COc1ccccc1C(=O)Nc1cccc(F)c1)Nc1ccc(Br)cc1 | 6% | -9% | . | . | 21%
CN(C)c1ccc2c(-c3ccccc3)c3ccc(=[N+](C)C)cc-3oc2c1 | . | . | . | 45µM* | .
CCOc1ccc(NC(=O)c2nc(S(=O)(=O)Cc3ccccc3C)ncc2Cl)cc1 | -3% | ? | . | . | 14µM*
O=C1C(=O)c2ccccc2C(O)=C1CC=C(Cl)Cl | -12% | 0% | -16% | -29% | -23%
O=C(O)c1cccc(NC(=S)NC(=O)c2ccc(-c3ccccc3)cc2)c1 | 0%[57.1 µM] | -1% | 2% | 8% | -5%[57.1 µM]
O=C(O)CCSc1ccc([N+](=O)[O-])cc1[N+](=O)[O-] | -3% | 0% | -23% | ? | 71µM*
CCCN1CNc2c(c(=O)[nH]c(=S)n2CCc2ccc(Cl)c(Cl)c2)C1 | -4% | . | . | -16% | 1%
O=C(CCSCc1ccc(Cl)cc1)N1CCN(c2ccccc2F)CC1 | 1%[57.1 µM] | 10% | -1% | -2% | 14%[57.1 µM]
CCOC(=O)C[n+]1cccc(Br)c1 | 8% | 0% | . | . | 27%
CC[N+]1(CC(=O)c2cccs2)CCCCC1 | 11%[0.0914 µM] | 3% | . | . | -15%
COc1cc(OC)c(C#N)c(S(=O)(=O)Cc2ccccc2)c1 | 10%[57.1 µM] | 3% | 5% | 4% | 10%[57.1 µM]

Compound activity as filed in PubChem BioAssay.
